{"source": "PubChem BioAssay (Tox21)", "note": "Results filed as inconclusive are left out. A call without a number means that no potency is given here. Some structures have more than one record in an assay (separate samples or runs), and their calls can disagree. Calls of active or inactive are those of the source. The call rests on the fitted dose curve; in most records, active means well fitted cell-killing curve with a large enough effect in the repeat runs; inconclusive means weak or mixed curves, or effect the other way; inactive means flat fitted curve, though single readings scatter. Potency means the concentration at half of the fitted maximal effect.", "data": [{"test": "qHTS RealTime-Glo MT Cell Viability Assay in HEK293 cells - 8 hour (AID 1224887); further: nearly all actives have a fitted effect of over 50% in size; on activity change, negative = cytotoxicity: top concentration of the series differs between compounds", "conditions": "RealTime-Glo luminescence; series mostly up to 76.8 µM; activity change, negative = cytotoxicity: at the top concentration", "excerpt": "U.S. Tox21 Program National Center for Advancing Translational Sciences [NCATS] NIH Chemical Genomics Center [NCGC] U.S. Environmental Protection Agency [EPA] National Institutes of Environmental Health Sciences [NIEHS] National Toxicology Program [NTP] U.S. Food and Drug Administration [FDA] Tox21 Assay Overview: Measure of cell viability is critical in the cell-base assay. Analysis of cell viability is necessary for the characterization of cell responses to cytotoxic drugs and environmental stress. A RealTime-Glo MT Cell Viability Assay to monitor cell viability in real time of continues cell culture during 40 hours of compound treatment was used to screen Tox21 10K library compounds in Hek293 cells. The RealTime-Glo MT Cell Viability Assay is a nonlytic, homogeneous, bioluminescent method to measure cell viability in real time using a simple, plate-based method. The assay involves adding NanoLuc luciferase and a cell-permeant prosubstrate to cells in culture. Viable cells reduce the proprietary prosubstrate to generate a substrate for NanoLuc luciferase. This substrate diffuses from cells into the surrounding culture medium, where it is rapidly used by the NanoLuc Enzyme to produce a luminescent signal. The signal correlates with the number of viable cells, making the assay well suited for cytotoxicity studies.\nTox21 Assay Protocol Summary: The mixture of Hek293 cell suspension and reagents were dispensed at 600cells/6 ul/well in 1536-well tissue culture treated black solid bottom plates using a Multidrop dispenser. After the assay plates were incubated at a 37 C/5% CO2 incubator for 5 hours, 23 nL of compounds dissolved in DMSO, positive and negative controls was transferred to the assay plate by a pintool work station. The plates were incubated at 37 C for 40 hours. The luminescence intensity were measured at 0h, 8h, 16h, 24h, 32h and 40h time points using ViewLux plate reader during compound treatment.", "values": [{"smiles": "c1ccc2c(c1)[nH]c1ccccc12", "Potency": "inactive"}, {"smiles": "O=C1OC2(c3ccccc31)c1cc(I)c(O)c(I)c1Oc1c2cc(I)c(O)c1I", "Potency": "49.1 µM (active) and inactive"}, {"smiles": "C[C@]12CC[C@@H]3c4ccc(O)cc4CC[C@H]3[C@@H]1CC[C@H]2O", "activity change, negative = cytotoxicity": "-32.3% (inactive)"}, {"smiles": "Cc1cccc(Nc2ccccc2C(=O)O)c1C", "Potency": "inactive"}, {"smiles": "COc1ccc2nc(N)sc2c1", "activity change, negative = cytotoxicity": "-0.484% (inactive)"}, {"smiles": "OC[C@H]1O[C@@H]2O[C@H]3[C@H](O)[C@@H](O)[C@@H](O[C@H]4[C@H](O)[C@@H](O)[C@@H](O[C@H]5[C@H](O)[C@@H](O)[C@@H](O[C@H]6[C@H](O)[C@@H](O)[C@@H](O[C@H]7[C@H](O)[C@@H](O)[C@@H](O[C@H]1[C@H](O)[C@H]2O)O[C@@H]7CO)O[C@@H]6CO)O[C@@H]5CO)O[C@@H]4CO)O[C@@H]3CO", "Potency": "inactive"}, {"smiles": "CC(C)(C)c1cccc(C(C)(C)C)c1O", "Potency": "47.9 µM (active) and inactive"}, {"smiles": "CCCCCC1C(=O)CCC1CC(=O)OC", "note": "(stereo not given)", "Potency": "inactive"}, {"smiles": "CCCOCCO", "Potency": "inactive"}, {"smiles": "CC(C)(Oc1ccc(Cl)cc1)C(=O)O", "Potency": "inactive"}, {"smiles": "C=C[C@H]1CN2CC[C@H]1C[C@H]2[C@H](O)c1ccnc2ccc(OC)cc12", "Potency": "inactive"}, {"smiles": "C[C@]12CC[C@@H]3c4ccc(O)cc4CC[C@H]3[C@@H]1CC[C@@H]2O", "Potency": "inactive"}, {"smiles": "CC1(C)OC(=O)NC1=O", "Potency": "inactive"}, {"smiles": "O=C(O)COCCN1CCN(C(c2ccccc2)c2ccc(Cl)cc2)CC1", "note": "(stereo not given)", "Potency": "inactive"}, {"smiles": "Oc1ccc(C(c2ccc(O)cc2)C(Cl)(Cl)Cl)cc1", "activity change, negative = cytotoxicity": "-19.3% (inactive)"}, {"smiles": "CC(=O)[C@H]1CC[C@H]2[C@@H]3CC=C4C[C@@H](O)CC[C@]4(C)[C@H]3CC[C@]12C", "Potency": "inactive"}, {"smiles": "O=C(O)c1ccc(O)cc1", "Potency": "inactive"}, {"smiles": "c1ccc2cc3ccccc3cc2c1", "activity change, negative = cytotoxicity": "4.95% (inactive)"}, {"smiles": "Cc1ccc([N+](=O)[O-])c(C)c1", "activity change, negative = cytotoxicity": "5.51% (inactive)"}, {"smiles": "CC/C(=C(/CC)c1ccc(O)cc1)c1ccc(O)cc1", "Potency": "15.4 µM (active)"}, {"smiles": "C=CN1CCCC1=O", "Potency": "inactive"}, {"smiles": "Nc1cc([N+](=O)[O-])ccc1C(=O)O", "Potency": "inactive"}, {"smiles": "C1COCCN1", "Potency": "inactive"}, {"smiles": "Cc1ccc(C(C)(C)C)c(O)c1", "activity change, negative = cytotoxicity": "-25% (inactive)"}, {"smiles": "CN(C)/N=N/c1nc[nH]c1C(N)=O", "Potency": "inactive"}, {"smiles": "C=C[Si](OCCOC)(OCCOC)OCCOC", "Potency": "inactive"}, {"smiles": "OC[C@@H](O)[C@@H](O[C@@H]1O[C@H](CO)[C@H](O)[C@H](O)[C@H]1O)[C@H](O)[C@@H](O)CO", "Potency": "inactive"}, {"smiles": "O=C1CCc2ccccc2O1", "Potency": "inactive"}, {"smiles": "C=CCNCC=C", "Potency": "inactive"}, {"smiles": "C=CCOC(=O)C(=C)C", "Potency": "inactive"}, {"smiles": "NCCN", "Potency": "inactive"}, {"smiles": "IC(I)I", "Potency": "inactive"}, {"smiles": "CC1(C)O[C@@H]2C[C@H]3[C@@H]4C[C@H](F)C5=CC(=O)C=C[C@]5(C)[C@@]4(F)[C@@H](O)C[C@]3(C)[C@]2(C(=O)CO)O1", "Potency": "inactive"}, {"smiles": "CCCCCCCCCCC(CO)CCCCCCCC", "note": "(stereo not given)", "Potency": "inactive"}, {"smiles": "CC(=O)O[C@]1(C(C)=O)CC[C@H]2[C@@H]3C=C(Cl)C4=CC(=O)CC[C@]4(C)[C@H]3CC[C@@]21C", "activity change, negative = cytotoxicity": "-17.1% [at 35.3 µM] (inactive)"}, {"smiles": "FC(F)(F)C(Cl)Br", "note": "(stereo not given)", "Potency": "inactive"}, {"smiles": "Cc1ccc(/C(=C\\CN2CCCC2)c2ccccn2)cc1", "Potency": "inactive"}, {"smiles": "[O-]/[N+](=N\\O)c1ccccc1", "Potency": "inactive"}, {"smiles": "COCCOCCOCCO", "Potency": "inactive"}, {"smiles": "C=C[C@H]1CN2CC[C@H]1C[C@@H]2[C@@H](O)c1ccnc2ccc(OC)cc12", "Potency": "42.9 µM (active) and inactive"}]}]}
